Source: PubChem BioAssay (National Center for Advancing Translational Sciences (NCATS))
HepG2 viability = HepG2 cytotoxicity, counter-screen for TGF-b inhibitors | HepG2 CAGA-GFP viability, ATP luminescence, 18 h | Potency, µM (top dose mostly 46.1 µM), without a hit: at the top dose activity change, negative = cytotoxicity, hits mostly cytotoxic | 0.76% of 410,000 active | AID 588856; also: potency is read from the fitted curve at half-maximal effect
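HepG2 CAGA-GFP cells (1000/well, DMEM with 1% FBS) received compound, then TGF-beta at 500 pg/mL final, and were incubated 18 hours at 37 degrees C. Viability was read by CellTiter-Glo luminescence. Media-only wells were set as complete cell-killing and DMSO as no toxicity.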
IL1B secr inh = blocks inflammasome-driven IL-1 beta release | 4.7% of 360,000 active | AID 743279 | activity change, % at 57.5 µM | THP-1 LPS/ATP IL-1B secretion, AlphaLISA, 16 h; hits give low values; in the data active = activity change below about -50%; inconclusive = mostly about -30% to -49%; also: % is scaled to controls: 0 for no effect and ±100 for the full control effect
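THP-1 cells pretreated 1 hr with compounds (up to 57.5 uM final), then stimulated with LPS (250 ng/mL final) plus ATP (1.25 mM final); secreted IL-1B measured by AlphaLISA after 16 hr, decreased signal indicating inhibition.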
DT40 TDP1 no CPT = qHTS for Inhibitors of human tyrosyl-DNA phosphodiesterase 1 (TDP1): qHTS in cells in absence of CPT; Potency, µM (series often up to 46.2 µM), for the others: at the highest dose activity change, negative = growth inhibition, actives largely listed as inhibitors; 15% of 420,000 active; DT40 Tdp1-/- hTDP1 cells, no CPT, ATP luminescence, 48 h; also: potency is read from the fitted curve at half-maximal effect; % is scaled to controls: 0 for no effect and ±100 for the full control effect; nearly all actives have a fitted effect of over 55% in size
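Compound effects on proliferation are scored in DT40 Tdp1-/-;hTDP1 cells in the absence of CPT. ATP levels (CellTiter-Glo luminescence) are recorded after a ≥48 hr, 37 °C incubation.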
TDP1 block = blocks human tyrosyl-DNA phosphodiesterase 1 | Q9NUW8 | recombinant TDP1, AlphaScreen DNA substrate cleavage | Potency, µM (titrated, usually from 130 µM), without a hit: top-dose activity change, negative = inhibition, usual class: inhibitors | 0.28% of 350,000 active | AID 485290; also: potency is read from the fitted curve at half-maximal effect; % is scaled to controls: 0 for no effect and ±100 for the full control effect; nearly all actives have a fitted effect of over 40% in size
Target sequence (Q9NUW8 whole entry, looked up): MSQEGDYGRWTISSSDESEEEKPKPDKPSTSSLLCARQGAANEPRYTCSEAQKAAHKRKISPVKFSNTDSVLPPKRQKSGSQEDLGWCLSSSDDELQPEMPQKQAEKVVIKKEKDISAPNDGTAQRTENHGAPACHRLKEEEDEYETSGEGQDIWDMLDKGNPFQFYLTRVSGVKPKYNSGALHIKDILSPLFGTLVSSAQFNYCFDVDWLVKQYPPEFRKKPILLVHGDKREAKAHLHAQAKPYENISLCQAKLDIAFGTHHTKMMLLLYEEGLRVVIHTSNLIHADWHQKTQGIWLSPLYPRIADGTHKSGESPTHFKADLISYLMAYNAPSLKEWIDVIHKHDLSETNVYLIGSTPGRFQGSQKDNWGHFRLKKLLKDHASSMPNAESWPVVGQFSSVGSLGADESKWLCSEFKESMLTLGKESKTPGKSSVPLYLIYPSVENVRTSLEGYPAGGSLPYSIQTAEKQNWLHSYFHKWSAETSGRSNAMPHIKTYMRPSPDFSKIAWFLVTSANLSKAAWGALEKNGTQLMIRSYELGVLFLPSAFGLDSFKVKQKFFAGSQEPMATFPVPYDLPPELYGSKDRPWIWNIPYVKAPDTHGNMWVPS
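Compounds were preincubated with Tdp1 (1 nM final) for 15 min at room temperature before substrate (15 nM final) started a 5 min reaction; beads (10 ug/ml final) were then added for 10 min before AlphaScreen detection.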
TGFb SMAD3 inh = TGF-b pathway inhibition | AID 588855 | HepG2 CAGA-GFP TGF-b/SMAD3 reporter, GFP fluorescence, 18 h; TGF-beta stimulated, 500 pg/mL final | Potency, µM (series often up to 46.1 µM), for the others: at the highest dose activity, negative = inhibition, most hits filed as inhibitors | 1.2% of 410,000 active; also: potency is read from the fitted curve at half-maximal effect; % is scaled to controls: 0 for no effect and ±100 for the full control effect; nearly all actives have a fitted effect of over 65% in size
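First, reporter cells (HEPG2 CAGA-GFP) rested 2 h at 37 degrees C. Next, compounds were pinned in and TGF-beta added to 500 pg/mL final. After 18 h, GFP was imaged per cell and summed per well.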
TDP1 cell CPT = DT40-hTDP1 cell growth loss with CPT. chicken DT40 Tdp1-/-;hTDP1 cells + 20 nM CPT, ATP luminescence, 48 h. Potency, µM (doses to about 46.2 µM), for the others: at the top dose activity change, negative = growth inhibition, hits mostly inhibitors. 12% of 420,000 active; also: potency is read from the fitted curve at half-maximal effect; % is scaled to controls: 0 for no effect and ±100 for the full control effect; nearly all actives have a fitted effect of over 55% in size
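Cell growth measured by CellTiter-Glo luminescence after a minimum 48 h, 37 C compound exposure with 20 nM CPT in Tdp1-knockout DT40 cells stably expressing hTDP1, seeded 400/well; qHTS titration format.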
* marks the source's active call; other numbers are inactive results; [ ] = remark or other dose. Most compounds without a hit are left out; they make up all but 18% or so of the library. Unless noted, calls follow the shape of the dose curve; as a rule, active = well fitted curve in the direction sought with a large enough effect; inconclusive = small, poorly fitted or top-dose-only effect, or another doubt; inactive = no such curve, though single readings can be large; an effect the other way counts as inactive or inconclusive.

How did Cc1cccc(Cn2cccc2CNS(=O)(=O)c2ccc(Br)cc2)c1 do in these assays?
HepG2 viability: -107%; DT40 TDP1 no CPT: inconclusive; TDP1 block: 6%; TGFb SMAD3 inh: 16µM*; TDP1 cell CPT: inconclusive

Results for CC(=O)NS(=O)(=O)c1ccc(NS(=O)(=O)c2ccccc2[N+](=O)[O-])cc1 ?
HepG2 viability: 7%; IL1B secr inh: -1; DT40 TDP1 no CPT: -1%; TGFb SMAD3 inh: 5%; TDP1 cell CPT: 2%

Results for N/C(=N\OC(=O)c1cccc([N+](=O)[O-])c1)c1ccccn1 ?
HepG2 viability: -18%; IL1B secr inh: 13; DT40 TDP1 no CPT: -21%; TDP1 block: -6%; TGFb SMAD3 inh: -3%; TDP1 cell CPT: inconclusive

Results for N#CCC(=O)N/N=C/c1cn(Cc2ccccc2C#N)c2ccccc12 ?
HepG2 viability: 6%; IL1B secr inh: 29; DT40 TDP1 no CPT: -23%; TDP1 block: 4%; TGFb SMAD3 inh: 29%; TDP1 cell CPT: 3%

Results for COc1ccccc1/C=C/c1ccc2cccc(O)c2n1 ?
HepG2 viability: -21%; IL1B secr inh: 36; DT40 TDP1 no CPT: inconclusive; TGFb SMAD3 inh: 0%; TDP1 cell CPT: inconclusive

Results for Cc1ccc(C(C)C)c(OCC(=O)NCC2(N3CCOCC3)CCCCC2)c1 ?
HepG2 viability: -99%; DT40 TDP1 no CPT: 7.3µM*; TDP1 block: -1%; TGFb SMAD3 inh: inconclusive; TDP1 cell CPT: 9.2µM*

What do the screens show for `C[C@H](CO)N1C[C@H](C)[C@@H](CN(C)Cc2ccc(-c3ccccc3)cc2)Oc2c(NC(=O)Cc3ccccc3)cccc2C1=O`?
HepG2 viability: 0%; IL1B secr inh: -23; DT40 TDP1 no CPT: 23µM*; TDP1 block: 6%; TGFb SMAD3 inh: inconclusive; TDP1 cell CPT: inconclusive

How did CCC1NC(=O)c2cc3ccccc3cc2-n2c1nc1ccc(F)cc1c2=O (centres undefined) do in these assays?
HepG2 viability: 11%; IL1B secr inh: -17; DT40 TDP1 no CPT: 23µM*; TGFb SMAD3 inh: 12%; TDP1 cell CPT: inconclusive

Results for CCC(C)(C)C1CCC2(CC1)NC(=O)N(CC(=O)NC(C)CCc1ccccc1)C2=O (centres undefined) ?
HepG2 viability: -23%; IL1B secr inh: -5; DT40 TDP1 no CPT: 12µM*; TDP1 block: -7%; TGFb SMAD3 inh: 4%; TDP1 cell CPT: inconclusive

Results for CN1CCN(c2ncnc3ccc(-c4cccc(NS(C)(=O)=O)c4)cc23)CC1 ?
DT40 TDP1 no CPT: 6.5µM*; TDP1 cell CPT: 3.7µM*

How did CC(=O)N1CCCC(C)(C(=O)N(C)Cc2cccc3ccccc23)C1 (centres undefined) do in these assays?
HepG2 viability: 2%; IL1B secr inh: 63; DT40 TDP1 no CPT: inconclusive; TGFb SMAD3 inh: -4%; TDP1 cell CPT: 23µM*

How did COc1ccc(Cn2nc(C)n(N(C)c3ncc(C(F)(F)F)cc3Cl)c2=O)cc1 do in these assays?
HepG2 viability: -1%; IL1B secr inh: 4; DT40 TDP1 no CPT: 9.2µM*; TDP1 block: 3%; TGFb SMAD3 inh: 10%; TDP1 cell CPT: 16µM*

Results for CC(C)C[C@H](NC(=O)c1nc[nH]c1C(=O)NCc1ccc(CNC(=O)OC(C)(C)C)cc1)C(=O)OCc1ccccc1 ?
HepG2 viability: -3%; IL1B secr inh: 0; DT40 TDP1 no CPT: 21µM*; TGFb SMAD3 inh: 7%; TDP1 cell CPT: inconclusive

What do the screens show for `COc1ccc(OC2C(O)COC2/C=C/C#Cc2ccc(F)cc2F)cc1` (centres undefined)?
TDP1 block: 4%[21 µM]

How did COC(=O)[C@@]1(Sc2ccc(C)cc2)CC(=O)N(c2ccccc2)[C@@H]1c1ccccc1 do in these assays?
IL1B secr inh: -5; DT40 TDP1 no CPT: 18µM*; TDP1 cell CPT: 18µM*

Results for C/C=C\C1=CCCC1Nc1ncnc2ccc(-c3c(C)noc3C)cc12 (centres undefined) ?
TDP1 block: 10%

Results for CC(C)N1CCC(C)(C(=O)Nc2cc(-c3ccccc3)nn2C)C1 (centres undefined) ?
HepG2 viability: -14%; IL1B secr inh: -2; DT40 TDP1 no CPT: -9%; TGFb SMAD3 inh: -6%; TDP1 cell CPT: -19%

How did CCOc1ccccc1N(C)C(=O)Cn1cnc2sc(C)c(S(=O)(=O)N3CCC(C)CC3)c2c1=O do in these assays?
HepG2 viability: -17%; DT40 TDP1 no CPT: inconclusive; TDP1 block: 3%; TGFb SMAD3 inh: 3%; TDP1 cell CPT: inconclusive

Results for CC1CN(S(=O)(=O)c2cccc(C(=O)N(CCc3ccccc3)Cc3ccccc3)c2)CC(C)O1 (centres undefined) ?
HepG2 viability: 0%; IL1B secr inh: -23; DT40 TDP1 no CPT: 5.8µM*; TDP1 block: 11%; TGFb SMAD3 inh: inconclusive; TDP1 cell CPT: 7.3µM*

Results for CC(=O)c1cccc(NS(=O)(=O)c2ccc(N/C=C/C(=O)c3ccc(F)cc3)cc2)c1 ?
HepG2 viability: -27%; IL1B secr inh: -76*; DT40 TDP1 no CPT: 18µM*; TDP1 block: -3%; TGFb SMAD3 inh: inconclusive; TDP1 cell CPT: 12µM*

What do the screens show for `COC(=O)c1c(C(=O)OC)n(CCCN)c2ccc(C)cc12`?
HepG2 viability: -29%; IL1B secr inh: inconclusive; DT40 TDP1 no CPT: 13µM*; TDP1 block: -9%; TGFb SMAD3 inh: -9%; TDP1 cell CPT: 23µM*

How did CCC(C)(C)C1CCC2(CC1)NC(=O)N(CC(=O)Nc1nc(-c3ccc(C)cc3)cs1)C2=O (centres undefined) do in these assays?
HepG2 viability: 4%; IL1B secr inh: 16; DT40 TDP1 no CPT: 7.3µM*; TDP1 block: 6%; TGFb SMAD3 inh: -25%; TDP1 cell CPT: inconclusive

How did Cc1cccc(Cn2cccc2CNS(=O)(=O)c2ccc(C)c(C)c2)c1 do in these assays?
HepG2 viability: -106%; DT40 TDP1 no CPT: inconclusive; TDP1 block: 11%; TGFb SMAD3 inh: 18µM*; TDP1 cell CPT: inconclusive
